Among all 360,000 compounds or so, about 4,600 (1.3%) were called active. The list comes from a sample in which actives are over-represented; it also holds similar structures and randomly drawn compounds. Values without a mark were called inactive.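 Rule for the calls: active = percent inhibition above its own plate's cutoff, namely the mean of that plate's compound wells plus 3 SD; inactive = the rest.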

The values that follow come from PubChem BioAssay AID588852 (The Scripps Research Institute Molecular Screening Center, 2011).

Sequence of Muscarinic acetylcholine receptor M1 (Homo sapiens) (P11229 whole entry, looked up): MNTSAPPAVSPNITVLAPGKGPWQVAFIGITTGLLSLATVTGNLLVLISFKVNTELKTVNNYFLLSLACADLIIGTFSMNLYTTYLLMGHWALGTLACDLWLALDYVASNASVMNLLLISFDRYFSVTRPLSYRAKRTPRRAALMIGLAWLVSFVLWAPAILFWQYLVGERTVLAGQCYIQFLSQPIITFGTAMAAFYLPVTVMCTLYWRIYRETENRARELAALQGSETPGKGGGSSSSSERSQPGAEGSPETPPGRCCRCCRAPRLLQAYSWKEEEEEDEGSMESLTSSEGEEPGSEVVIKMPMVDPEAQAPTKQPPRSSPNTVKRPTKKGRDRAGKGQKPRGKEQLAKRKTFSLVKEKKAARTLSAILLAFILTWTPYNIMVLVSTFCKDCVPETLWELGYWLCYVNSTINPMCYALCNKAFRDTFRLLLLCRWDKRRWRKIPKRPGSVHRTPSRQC

This experiment has as its target Muscarinic acetylcholine receptor M1 (Homo sapiens) (UniProt P11229). The experiment in a line: human M1 muscarinic receptor antagonists, primary screen, CHO-K1 cells, Fluo-8 calcium fluorescence, 1536-well (AID 588852).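 Note: peak over basal fluorescence ratio during 140 s after agonist addition; 0% = ACh EC80 plus DMSO and 100% = DMSO alone without agonist.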 The conditions noted are these: CHO-K1 hM1, Fluo-8 calcium fluorescence, ACh EC80 antagonist; at 3 µM; active compounds read high.
In the case of `O=C(NC1CCCCC1)C1CCC(CNS(=O)(=O)c2ccccc2)CC1` (stereo not drawn), the inhibition was 2.63%. Regarding `CC(C)(C)Cc1c(C2CCCCC2)nc2ccc(Br)cn12`, the inhibition is -23.6%. On to `N#C/C(=C\c1ccc(N2CCOCC2)o1)C(=O)N1CCOCC1`, for which the inhibition is -4.72%. Next, `CC(C)(O)C#Cc1ccc(CNC[C@H]2O[C@@H](n3cnc4c(=O)[nH]c(N)nc43)[C@H](O)[C@@H]2O)s1`: 3.48%.

Turning to `CCCOc1ccc(F)cc1-c1cc(C(=O)NCc2ccc(F)cc2)[nH]n1`, the inhibition is 1.58%. Turning to `CC1CCC2CCCCC2N1C(=O)c1cc([N+](=O)[O-])cc([N+](=O)[O-])c1` (stereo not drawn), the inhibition was -3.75%. Consider `O=C(NCc1cccnc1)c1nc(-c2cccs2)no1`, for which the inhibition was -2.8%.

For the molecule `Cn1cncc1COC(=O)c1ccc(Cl)cc1`, the inhibition was 88.4% (active). Take `CCN(C(=O)COC(=O)c1c(C)nn(-c2ccccc2)c1Cl)c1c(N)n(Cc2ccccc2)c(=O)[nH]c1=O`: the inhibition is -4.94%.

For `O=C(c1ccc2c(c1)N(Cc1ccc(F)cc1)C(=O)c1ccccc1S2(=O)=O)N1CCN(c2ccccn2)CC1`, the inhibition is -3.64%. As for `O=C(NCCN1CCOCC1)c1ccc2c(c1)N(Cc1cccc(Cl)c1)C(=O)c1ccccc1S2(=O)=O`, the inhibition was -3.27%. On to `CCOC(=O)C1CCN(Cc2nnc(-c3cccc(Br)c3)o2)CC1`, for which the inhibition is 35.9% (active). Consider `C=C(C)c1cccc(C(C)(C)NC(=O)NCCN(CC)CC)c1`, for which the inhibition is 82.6% (active). Consider `COc1ccc(C(O)(C2CCCCC2)C(CN2CCCC2)c2ccccc2)cc1` (stereo not drawn), for which the inhibition is 10.3%.

In the case of `CC1=C(C(=O)N(C(C)C)C(C)C)CC(CC(=O)NCC2CCCCC2)C(=O)N1Cc1ccccc1` (stereo not drawn), the inhibition was -28.2%. Next, `N=c1c2c3c(sc2ncn1CCCN1CCOCC1)CCCCC3`: 1.24%; `NC(c1csc(NC(=O)Nc2cccc(C(F)(F)F)c2)n1)C1CCCCC1` (stereo not drawn): 2.03%; `CN(Cc1ccc(F)cc1Cl)S(=O)(=O)c1cccs1`: -6.7%.

Consider `C=C(C)c1cccc(C(C)(C)NC(=O)NC2CCCC2)c1`, for which the inhibition is -0.33%. On to `CCc1nc2c(OCc3ccccc3)cccn2c1N(C)C(=O)c1ccco1`, for which the inhibition is -4.6%. On to `CCN(CC)S(=O)(=O)c1ccc(N(C)Cc2ccc(C(F)(F)F)cc2)nc1`, for which the inhibition is 61.2% (active). On to `O=C(c1ccco1)N1CCN(C(=O)C2c3ccccc3Oc3ccccc32)CC1`, for which the inhibition is 11.3%. As for `Cc1cc(C)cc(NC(=O)C(c2ccccc2)N2CCN(CC(=O)N3CCCC3)CC2)c1` (stereo not drawn), the figure is 3.45%. As for `CCCC[C@@H]1CN=C(N)N1CCc1cccc(F)c1`, the figure is 18.6%; as for `COc1ccc(C(=O)NC(=S)NC2CCCCC2)cc1`, -6.7%.

Consider `COc1cc(OC)nc(N/N=C(\c2ccccc2)c2ccncc2)n1`, for which the inhibition was 1.36%. Turning to `COc1ccc(NC(=O)c2cccc(Cl)c2)c[n+]1[O-]`, the inhibition is -8.94%. `Cn1c(CCN2CCN(c3ccccn3)CC2)nc2cc(NS(=O)(=O)c3ccc(F)cc3)ccc21`: the inhibition is 69.9% (active). As for `O=C(Nc1ccc2ccccc2c1)Nc1ccc2snnc2c1`, the figure is 32.8% (active); as for `CCOP(=O)(OCC)C(Cc1ccccc1)N=C(c1ccccc1)c1ccccc1` (stereo not drawn), -5.83%; as for `CCN1C(=O)[C@H]2[C@@H](c3ccccc3)N[C@]3(CCCN(Cc4ccc(C)cc4)C3=O)[C@H]2C1=O`, -5.93%.

As to `COc1c(C)cc(C(O)c2ncc(-c3cccc(C(F)(F)F)c3)[nH]2)cc1C` (stereo not drawn), the inhibition is -5.01%. As for `C[C@@H]1CN([C@H](C)CO)C(=O)c2cc(Br)cnc2O[C@@H]1CN(C)Cc1cncnc1`, the figure is -11.6%; as for `COc1ccc(C(C#N)=C2C=CC(=NO)c3ccccc32)cc1`, 22%; as for `CC1(C)Cc2c(sc3nc4n(c(=N)c23)CCCCC4)CO1`, 53.3% (active). For the molecule `COC(=O)c1ccc2nc(-c3ccc(OC)c(OC)c3)c(Cc3ccccc3)n2c1`, the inhibition is -24%. Take `O=C(CS(=O)(=O)c1ccc(C(F)(F)F)cn1)NNC(=O)c1ccccc1`: the inhibition is 11.9%. For the molecule `CN(Cc1ccc(F)cc1)C(=O)COc1ccc2ccccc2c1`, the inhibition was 24.7% (active). Next, `CCC(C(=O)Nc1ccc(C(C)C)cc1)c1ccccc1` (stereo not drawn): 37.1% (active); `COc1cc(CCN=Cc2ccccc2O)c([N+](=O)[O-])cc1OC`: 1.04%. Next, `Cc1ccc(O)c(NC(=S)NC(=O)COc2ccc(Br)cc2)c1`: 34.7% (active); `CC(C)CCNC(=O)c1[nH]c(C(F)(F)F)nc1-c1ccccc1`: -26.6%. For `CCc1ccccc1OCC(=O)Nc1ccc(C)c(S(=O)(=O)N2CCCCCC2)c1`, the inhibition was 6.49%. As for `Cc1ccc(C(=O)NCC(=O)NCc2cc(=O)n(C)c(=O)n2C)cc1`, the figure is -9.92%; as for `Cc1ccccc1C(OCC(O)CN1CCCCC1CCO)c1ccccc1` (stereo not drawn), 28.9% (active); as for `COC(=O)[C@]1(S(=O)(=O)c2ccccc2)C[C@@H]2ON=C(c3ccc(OC)cc3)[C@@H]2C1`, -7.9%. As to `CCc1nc2c(OCc3cccc(OC)c3)cccn2c1N(C)C(=O)C(C)C`, the inhibition was 5.18%. As for `Cc1ccc(S(=O)(=O)N2CCOCC2)cc1C(=O)NCc1ccc(F)cc1`, the figure is 9.1%. As for `COc1ccccc1CNC(=O)CCCn1c(=O)c2ccccc2n(CC(=O)NC2CCCC2)c1=O`, the figure is -13.2%; as for `CCSc1nsc(NC(=O)Nc2cccc(C(C)=O)c2)n1`, 51.1% (active). For the molecule `CNC[C@H]1OCc2cnnn2CCCC(=O)N([C@H](C)CO)C[C@@H]1C`, the inhibition was -31.6%.

For the molecule `NC(=O)C1(N2CCCC2)CCN(Cc2ccccc2)CC1`, the inhibition was 2.73%. For `CC(=O)c1c(N)n(C)c(=O)n(C)c1=O`, the inhibition was -33.5%. As for `COC(=O)c1ccc(CN2CCC(CO)(Cc3ccc(OC)cc3)CC2)cc1`, the figure is 53.5% (active); as for `CCCOc1ccc(N2CC(C(=O)Nc3ccccn3)CC2=O)cc1` (stereo not drawn), -17.6%; as for `O=C(CSc1nc2ccccc2o1)N1c2ccccc2Sc2ccc(Cl)cc21`, -3.61%. On to `c1ccc(Cc2cc[n+](Cc3ccccc3)cc2)cc1`, for which the inhibition is 37.1% (active). Next, `O=S(=O)(Nc1ccc(Oc2ncccn2)c(Cl)c1)c1ccc(F)cc1`: -16.8%.

For `O=C(NCCCn1ccnc1)C1CCCN(S(=O)(=O)c2cc(Cl)ccc2Cl)C1` (stereo not drawn), the inhibition was 5.3%. `CCc1ccc(C(=O)OCC(=O)NCC(F)(F)F)cc1`: the inhibition is -11.6%. As to `COc1cc(OC)cc(C(=O)NC(=S)N2CCN(c3ccc(C(F)(F)F)cc3[N+](=O)[O-])CC2)c1`, the inhibition is -3.37%.

Consider `COc1ccc(NC(=O)/C(N=Nc2cccc(S(=O)(=O)Nc3ccc(SC(F)F)cc3)c2)=C(\C)O)cc1`, for which the inhibition was -7.35%.

For the molecule `CCOC(=O)N1CCN(C(=O)c2nn(-c3ccc(C)cc3)c(=O)c3c2c2ccccc2n3C)CC1`, the inhibition was 3.41%. Next, `O=C(COc1ccccc1F)Nc1nc(-c2ccccn2)cs1`: -7.13%; `CCN(CC)CCN(C(=O)c1cc(Cl)sc1Cl)c1nc2cc3c(cc2s1)OCO3`: 83.7% (active); `Clc1cccc(Cc2c(-c3cccc(Cl)c3)nc3ccc(Cl)cn23)c1`: -29.8%. As for `COc1ccccc1S(=O)(=O)NCc1ccc(C(=O)N(C)Cc2ccc(F)cc2)cc1`, the figure is -14.8%; as for `O=C(N=C1SC2CS(=O)(=O)CC2N1c1ccccc1)c1ccccc1` (stereo not drawn), -9.89%. As for `Cc1ccccc1NC(=S)NC(=O)Cc1ccc(Cl)cc1`, the inhibition was 14.3%. Regarding `COC(=O)CCCC1=CC2=C(c3ccccc3)C(=O)C(C)(OC(=O)C3CCCC3)C(=O)C2=CN1c1ccc(OC)cc1` (stereo not drawn), the inhibition is 4.39%. With `CC(C)c1cccc(C(C)C)c1Nc1cn[nH]c1`, the inhibition was -0.55%. Next, `CCOC(=O)N1CCN(Cc2nc3cc(NC(C)=O)ccc3n2C)CC1`: -2.65%; `O=C(CSc1nc2c(cnn2-c2ccc(F)cc2)c(=O)[nH]1)N1CCCCCC1`: 39.7% (active). Next, `O=C(CSc1nc2ccccc2c(=O)n1CCCO)N1CCc2ccccc21`: -9.53%. In the case of `CCSC1=NCCN1S(=O)(=O)c1ccc(F)cc1`, the inhibition was 7.85%. For `O=C(NCc1ccco1)/C(=C\c1cccc([N+](=O)[O-])c1)NC(=O)c1ccco1`, the inhibition was -2.79%. Consider `COc1ccc(Nc2cc(=O)n(-c3ccccc3)c3c2c(=O)n(C)c(=O)n3C)cc1`, for which the inhibition is 12.9%.

For `COC(CCN(C)C)(c1ccccc1)c1ccccc1`, the inhibition is 60.4% (active).

With `COc1ccc(NC(=O)N2CCC(Cc3ccccc3)CC2)cc1`, the inhibition is -2.81%. Take `NC(=O)c1nsc(C(=O)N(CC(=O)NCc2ccc(F)cc2)Cc2ccco2)c1N`: the inhibition was -9.5%. `Cc1ccc(S(=O)(=O)N2CCOCC2)cc1C(=O)OC1CCCCC1=O` (stereo not drawn): the inhibition was 0.72%. As for `CCN(CC)S(=O)(=O)c1ccc(N2CCOCC2)c(NC(=O)C2CSC3(C)CCC(=O)N23)c1` (stereo not drawn), the figure is -11.2%; as for `COc1ccc(C(CNC(=O)c2cccc(S(=O)(=O)Nc3ccc(Br)cc3)c2)N(C)C)cc1` (stereo not drawn), -2.85%. With `COc1cccc(CNn2cn[nH]c2=S)c1OCc1ccccc1`, the inhibition was -12.7%. Next, `OCCC1CN(Cc2ccc3nsnc3c2)CCN1C1CCCCC1` (stereo not drawn): 31.7% (active). Next, `CC(Oc1cc2oc(=O)c3c(c2cc1Cl)CCCC3)C(=O)NCc1ccncc1` (stereo not drawn): 1.37%; `C[C@H]1CN([C@@H](C)CO)C(=O)CCCn2nncc2CO[C@@H]1CN(C)Cc1ccc(Oc2ccccc2)cc1`: 35.8% (active). As for `N/C(=N\OC(=O)Nc1ccccc1)c1ccno1`, the figure is -25%. Turning to `O=C1C=C(c2ccccc2)CCC1`, the inhibition is 6.35%. Turning to `COc1ccc(C(CNC(=O)c2cccnc2SC)N2CCOCC2)cc1` (stereo not drawn), the inhibition was -5.53%.

Turning to `CCn1ccnc1CNC(=O)CC1C(=O)NCCN1CCCc1ccccc1` (stereo not drawn), the inhibition is -10.2%. Next, `COc1ccc(CN(CC(=O)NC2CCCC2)C(=O)CCC(=O)Nc2cc(C)on2)cc1`: -0.71%; `CN(C)Cc1c(C(=O)N/N=C/c2ccccc2OCc2ccc(F)cc2)nnn1-c1nonc1N`: -17.7%.
